Assay outcomes from PubChem BioAssay.
MazEF act: activators of E. coli MazEF toxin-antitoxin RNase, primary screen, biochemical, fluorescence, uHTS. Endoribonuclease toxin MazF (Escherichia coli (strain K12)), P0AE70. FAM/BHQ RNA-DNA oligo cleavage fluorescence, 5 h. activation, % at 20 µM. 350,000 compounds, 0.32% hits. AID 504720, 2011; in the data active = activation above about 50%
Target sequence (P0AE70 whole entry, looked up): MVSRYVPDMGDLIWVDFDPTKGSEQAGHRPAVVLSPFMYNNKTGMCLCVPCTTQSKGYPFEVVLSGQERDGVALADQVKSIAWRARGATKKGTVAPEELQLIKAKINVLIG
Autofluor counter: counter-screen for toxin protease inhibitors: compound fluorescence. compound autofluorescence counterscreen, microsphere flow cytometry; active compounds read high. fluorescence intensity (concentration not given with the values). 360,000 compounds, 3.1% hits. AID 624483; in the data active = fluorescence intensity above about 16000
Anthrax LF prot: Bacillus anthracis LF protease inhibitors, primary screen, biochemical, multiplex microsphere, MLPCN library | inhibition, % at 10 µM | Lethal factor (Bacillus anthracis), P15917 | 360,000 compounds, 0.12% hits | multiplex microsphere protease cleavage assay; also: plate controls were buffer without enzyme for full effect and enzyme alone for no effect
SSB-PriA inh: inhibitors of Klebsiella pneumoniae PriA binding to SSB C-terminal tail, primary screen, biochemical, AlphaScreen; PriA–SSB C-terminal tail interaction (Klebsiella pneumoniae); AlphaScreen SSBct-PriA binding, biotinylated peptide; inhibition, % at 33 µM; 430,000 compounds, 0.6% hits; in the data active = inhibition mostly above about 37%, no sharp cut-off; inactive = mostly below about 20%;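 also: plate controls were negative control peptide for no effect and reference peptide for full effect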
BoNT-A LC inh2: BoNT/A light chain protease inhibitors, primary screen, biochemical, flow cytometry, MLPCN library. multiplex microsphere protease substrate cleavage. inhibition, % at 10 µM. 360,000 compounds, 0.17% hits. AID 588499, 2011; also: plate controls were buffer without enzyme for full effect and enzyme alone for no effect
BoNT-F LC inh: BoNT/F light chain protease inhibitors, primary screen, biochemical, flow cytometry, MLPCN library | Botulinum neurotoxin type F light chain protease (Clostridium botulinum) | 360,000 compounds, 0.22% hits | inhibition, % at 10 µM | Multiplex microsphere protease cleavage assay; in the data active = inhibition above about 35%, passing the limit was not always enough; also: plate controls were buffer without enzyme for full effect and enzyme alone for no effect
* = called active by the depositor; ? = inconclusive; · = not tested or not shown. Compounds with a hit are over-represented: about 3.3% of the library has one in this group of screens. Rule as the data show it, unless noted: active = inhibition above about 30%; inconclusive = no clear call, values can overlap the other calls; inactive = below that.

SMILES	MazEF act	Autofluor counter	Anthrax LF prot	SSB-PriA inh	BoNT-A LC inh2	BoNT-F LC inh
O=C(CSc1ncn[nH]1)N1CCN(S(=O)(=O)c2ccc(Cl)cc2)CC1	4.0	21069*	-1.9	-6.3	-3.4	-3.3
CCCC(=O)Nc1ccc(OCC(=O)OC)cc1	2.7	3063	-1.1	-22.8	0.0	-29.5
CC(=O)Nc1ccccc1SC(CC(=O)c1ccco1)c1ccc2c(c1)OCO2 (configuration not stated)	·	·	·	17.0	·	·
Nc1nc(SCC(=O)Nc2ccc(Cl)c(Cl)c2)ncc1S(=O)(=O)c1cccs1	·	·	·	0.0	·	·
Cc1nnc(-c2cnn(-c3ccccc3)c2N)n1Cc1cccc(C(F)(F)F)c1	6.6	6402	0.8	-5.2	-0.3	-1.0
S=C1NCN(Cc2cccnc2)CN1	4.5	3668	?	-0.1	1.4	35.0*
COc1ccc(NC(=O)c2ccccc2NC(=O)C2CCCCC2C(=O)O)cc1 (configuration not stated)	-3.5	4484	-2.1	-7.3	-1.5	?
O=C(Oc1c(CN2CCOCC2)cc(Cl)c2cccnc12)c1ccc(F)cc1	-1.4	22240*	-4.3	87.7*	1.6	0.1
O=C(Nc1c(F)cccc1F)N(Cc1ccoc1)Cc1cccs1	·	·	·	31.0	·	·
O=C(Nc1ccc(-n2nncc2-c2ccco2)cc1)c1cc2ccccc2oc1=O	-37.1	20140*	0.6	46.5*	1.8	7.0
CCOC(=O)c1c(C)c(C(=O)NCCCN2CCCC2=O)c(C)n1CC	0.9	22714*	0.4	0.1	1.7	-0.1
COC(=O)c1sccc1-c1ccc(C(=O)Nc2ccccc2)o1	5.1	19373*	1.4	-26.5	?	2.3
Cc1ccc(C(=O)C[n+]2cc(-c3ccc(C)cc3)n3c2CCCCC3)cc1	23.8	22561*	-1.7	-9.2	-7.0	-6.7
CC(C)(C)C1CCc2onc(C(=O)N3CCOCC3)c2C1 (configuration not stated)	2.8	11821	0.9	1.3	0.3	0.0
CC/C(=N/Nc1cccc(C)c1)c1cnnc(SC)n1	287.4*	2024	1.5	·	2.6	11.9
O=C(O)c1cccc(NS(=O)(=O)c2cccc3nsnc23)c1	1.0	19434*	-11.3	-8.3	7.3	10.0
Clc1ccc(-c2nnc3c4ccccc4nc(N4CCOCC4)n23)cc1Cl	10.1	21865*	-3.0	-6.1	?	-9.8
COc1ccc(C(=O)Nc2cccc(C(C)=O)c2)cc1OC	-10.8	7850	1.3	-10.0	4.0	17.5
CCSc1ccc(NC(=O)c2cccnc2)cc1	2.9	4117	-0.4	-3.5	-0.5	-20.0
C=CCN1C(=O)C(C)(C)COc2cc(NC(=O)c3cccc(OC)c3OC)ccc21	·	·	·	3.0	·	·
CCOc1ccc(CC(=O)N2CCN(c3ccc(N4CCOCC4)nn3)CC2)cc1OCC	-13.6	6027	-5.3	54.5*	-0.6	-5.0
c1cnc2c(OCc3cn4cccnc4n3)cccc2c1	-4.6	2846	-6.8	43.2*	-0.4	-6.4
O=[N+]([O-])c1ccccc1Nc1ccccc1[N+](=O)[O-]	7.0	4187	-2.0	0.5	-0.5	-4.3
O=C(COC(=O)C1CC1)c1c[nH]c2ccccc12	-0.4	19998*	-16.1	0.0	4.3	4.8
O=c1[nH]c(SCC2CCCCO2)nc2ccccc12 (configuration not stated)	-4.1	21391*	0.3	-17.0	?	0.2
